Bioassay records (PubChem BioAssay)
CYP2C19 inhib = blockers of cytochrome P450 2C19 activity – biochemical, luminescence, ADME assay, primary screen | P33261 | CYP2C19 Supersomes, luciferin-H EGE luminescence, 30 min | inhibition, % at 5 µM | 96,000 tested, 21% active;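 active means CYP2C19 inhibition above a set limit at 5 µM in the primary screen, cut at about 50% in these data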;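 further: plate controls were negative control wells for no effect and 2.5 mM tranylcypromine positive control for full effect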
CYP2C9 inhib = blockers of cytochrome P450 2C9 activity – biochemical, luminescence, ADME assay, primary screen | 96,000 tested, 20% active | P11712 | inhibition, % at 5 µM | CYP2C9 Supersomes, luciferin-H conversion;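 active means blocking of liver enzyme CYP2C9 beyond about 50% at 5 µM, limit read from the data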
CYP2C9 act = human CYP2C9 activators, primary screen, biochemical, luminescence; recombinant CYP2C9, luciferin-H conversion; stronger effect = higher value; factor 1 = untreated enzyme, 0 = blocked; 96,000 tested, 1.4% active; Cytochrome P450 2C9 (Homo sapiens), P11712; activation factor at 5 µM;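 active means activation factor of 2 or more for CYP2C9 at a 5 µM dose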;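 further: 0 = sulfaphenazole-blocked wells and 1 = vehicle-only wells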
PTK2B oligo ant = antagonists of Pyk2 self-association, primary screen, Q293 cells, FERM NanoBiT luminescence, HTS. z-score (the deposit names both 25 µM and 10 µM). stronger effect = lower value. AID 1347419, 2020. 99,000 tested, 0.83% active;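 active means Z-score of -3 or lower, scaled per plate to the spread of control and sample wells; inactive means z-score above -3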;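 further: negative z-score means lost luminescence so less FERM oligomerization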
Target sequence (Q14289 whole entry, looked up): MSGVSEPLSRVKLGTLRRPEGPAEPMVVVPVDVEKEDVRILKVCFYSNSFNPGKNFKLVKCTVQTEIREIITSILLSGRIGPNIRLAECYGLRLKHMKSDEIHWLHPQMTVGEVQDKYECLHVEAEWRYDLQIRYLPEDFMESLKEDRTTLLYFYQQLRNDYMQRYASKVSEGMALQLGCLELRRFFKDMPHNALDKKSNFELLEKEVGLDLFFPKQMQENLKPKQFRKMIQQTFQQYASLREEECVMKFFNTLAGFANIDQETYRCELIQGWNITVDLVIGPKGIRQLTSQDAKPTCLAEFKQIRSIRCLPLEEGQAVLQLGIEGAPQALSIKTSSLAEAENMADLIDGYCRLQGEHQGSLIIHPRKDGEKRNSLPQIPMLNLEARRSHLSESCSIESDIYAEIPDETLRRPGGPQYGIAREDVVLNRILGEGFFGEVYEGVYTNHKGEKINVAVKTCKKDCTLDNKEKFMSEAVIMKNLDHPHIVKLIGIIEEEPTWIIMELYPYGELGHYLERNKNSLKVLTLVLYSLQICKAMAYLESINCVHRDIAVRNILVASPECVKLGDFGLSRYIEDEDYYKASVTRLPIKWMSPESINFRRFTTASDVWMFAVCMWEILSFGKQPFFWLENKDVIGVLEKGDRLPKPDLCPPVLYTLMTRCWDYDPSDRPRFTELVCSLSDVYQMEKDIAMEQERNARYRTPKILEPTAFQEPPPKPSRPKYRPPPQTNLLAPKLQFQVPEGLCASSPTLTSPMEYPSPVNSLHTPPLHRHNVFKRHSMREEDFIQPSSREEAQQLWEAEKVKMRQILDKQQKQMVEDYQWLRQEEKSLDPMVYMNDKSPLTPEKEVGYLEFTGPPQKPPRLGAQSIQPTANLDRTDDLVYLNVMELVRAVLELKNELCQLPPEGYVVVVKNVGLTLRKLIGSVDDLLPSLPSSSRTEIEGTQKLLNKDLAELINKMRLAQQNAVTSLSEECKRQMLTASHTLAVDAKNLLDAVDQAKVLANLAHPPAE
CYP2C19 act = human CYP2C19 activators, primary screen, biochemical, luminescence | Cytochrome P450 2C19 (Homo sapiens), P33261 | recombinant CYP2C19, luciferin-H EGE luminescence; stronger effect = higher value; 0 = fully inhibited enzyme, 1 = untreated enzyme | activation factor at 5 µM | 96,000 tested, under 10 active | AID 1025, 2008;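 active means activation factor of at least 2 at 5 µM in the primary screen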;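 further: 0 = wells with 2.5 mM tranylcypromine and 1 = vehicle-only wells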
* marks the source's active call; other numbers are inactive results; · = no result shown. Hits are enriched below; roughly 28% of the tested compounds scored in any of these assays.

SMILES	CYP2C19 inhib	CYP2C9 inhib	CYP2C9 act	PTK2B oligo ant	CYP2C19 act
Cc1ccc(C(=O)Cn2c(NCCO)nc3ccccc32)cc1	17	32	0.7	0.81	0.8
CCCCOc1ccccc1N	1	6	0.9	-0.54	1
COc1cc2c(C#N)c(N3CCc4ccccc4C3)nc(N)c2c(N)n1	81*	85*	0.2	-0.38	0.2
CCOC(=O)N1CCN(C(=S)Nc2cccc(C)c2)CC1	34	-6	1.1	0.31	0.7
CCN(CC)S(=O)(=O)c1cc(NC(=O)C(=O)c2c(-c3ccccc3)cc3ccccn23)ccc1C	43	54*	0.5	-0.39	0.6
COc1ccc2nc(NC(=O)CN3CCOCC3)sc2c1	-3	26	0.7	0	1
CCCN(C(=O)Cn1ncc2c(=O)oc3ccccc3c21)c1cccc(C)c1	36	60*	0.4	-0.56	0.6
Cc1ccc(S(=O)(=O)NCC2CCC(C(=O)O)CC2)cc1 (stereo not drawn)	4	8	0.9	0.68	1
CCOC(=O)N1CCN(c2c(N3CCN(c4cccc(C)c4C)CC3)c(=O)c2=O)CC1	2	7	0.9	·	1
O=C(CCC(=O)OCC(=O)c1ccccc1)Nc1cccc2cccnc12	0	-7	1.1	0.2	1
COC(=O)c1ccccc1NC(=O)c1cc2ncc(Br)cn2n1	-9	-46	1.5	0.18	1.1
COC(=O)CSc1[nH]c(=O)cc(C)c1C#N	-11	2	1	0.53	1.1
Cc1ccc(CC(NC(=O)c2ccccc2)C(=O)NC(C)C(=O)O)cc1 (stereo not drawn)	7	-3	1	1.6	0.9
COc1ccc(NC(=O)CSc2nc3sc(C)c(C)c3c(=O)n2Cc2ccco2)cc1	62*	79*	0.2	-2.4	0.4
O=S(=O)(c1ccccc1)N1CCN(c2nnnn2-c2ccccc2)CC1	51*	21	0.8	-0.18	0.5
COc1ccc(NC(=O)CSc2nc3c(c(=O)[nH]2)CCC3)cc1OC	14	28	0.7	-0.33	0.9
O=C(c1cccs1)c1cn(CC(=O)N2CCc3ccccc3C2)c2ccccc12	84*	91*	0.1	-0.95	0.2
CC1=C(C(=O)OCc2ccccc2)C(c2ccc(C)o2)C2=C(CCCC2=O)N1 (stereo not drawn)	69*	70*	0.3	-0.49	0.3
COC(=O)c1c(-c2cccs2)csc1NC(=O)c1cccnc1	100*	100*	0	-1.1	0
O=C(Nc1ccc2c(c1)CCC2)C1CCN(c2c3c(nc4ncnn24)CCC3)CC1	12	20	0.8	1.1	0.9
Cc1ccc(NCc2nnc3n2CCCCC3)cc1	75*	-1	1	-0.13	0.2
O=C(CSc1nnnn1-c1ccc2c(c1)OCO2)NCc1cccs1	49	2	1	0.12	0.5
COc1ccc(C2C(C#N)=C(/N=C/N3CCN(C)CC3)OC3=C2C(=O)CC(C)(C)C3)cc1OC (stereo not drawn)	31	33	0.7	0.42	0.7
Cc1cc(C)n2ncc(C(=O)NCc3ccc(Cl)cc3)c2n1	75*	44	0.6	0.17	0.2
CCOC(=O)c1cnc2ccc(C)cc2c1Sc1ccccc1C(=O)OC	29	46	0.5	-4.3*	0.7
SMILES	CYP2C19 inhib	CYP2C9 inhib	CYP2C9 act	PTK2B oligo ant	CYP2C19 act
O=C1C2C3C=CC(CO)(O3)C2C(=O)N1c1ccccc1-c1ccccc1 (stereo not drawn)	19	11	0.9	-0.53	0.8
COC(=O)CC1=C(C(=O)OC)C(c2ccncc2)C(C#N)=C(N)O1 (stereo not drawn)	80*	80*	0.2	-0.43	0.2
CCOc1ccccc1NC(=O)c1ccccc1-c1nc(-c2ccccc2OC)no1	39	63*	0.4	-1.5	0.6
Cn1nnnc1SCC(=O)Nc1ccc(Cl)cc1Cl	45	9	0.9	·	0.6
CC(C)(C)c1ccc(S(=O)(=O)NCCOCC(F)(F)C(F)F)cc1	97*	-141	2.4*	0.34	0
CC(C)C(OC(=O)c1ccco1)C(=O)NC1CCCCC1 (stereo not drawn)	80*	39	0.6	-0.5	0.2
COc1ccccc1CNC(=O)C1CC(c2ccccc2[N+](=O)[O-])=NO1 (stereo not drawn)	43	-180	2.8*	·	0.6
CCn1c(COc2ccc(=O)n(-c3ccccc3)n2)nnc1SCc1ccc(C)cc1	16	44	0.6	-0.28	0.8
CCOc1ccc(N2CC(C(=O)OCC(=O)NCc3ccccc3)CC2=O)cc1 (stereo not drawn)	16	39	0.6	1.1	0.8
COc1cc(-c2nc3ccccn3c2/N=C/c2ccccc2)ccc1O	5	16	0.8	1.3	1
O=C(OC1CCOC1=O)c1cc(-c2ccc(Cl)cc2)nc2ccccc12 (stereo not drawn)	2	1	1	-1.2	1
Nc1c(-c2ccc(Cl)cc2)cnn1C1CCS(=O)(=O)C1 (stereo not drawn)	-1	-6	1.1	0.8	1
CCOC(=O)c1cc(NC(=O)N2CCCCC2)c(C)nc1C	11	-10	1.1	-0.64	0.9
CCCC(=O)n1nc(-c2cccnc2)nc1N	0	-14	1.1	0.74	1
COc1ccc(-n2c(-c3ccccc3)nnc2-c2ccc(Cl)cc2)cc1	-1	-4	1	0.23	1
COC(=O)c1[nH]c2ccc(Cl)cc2c1NC(=O)CCN1CCOCC1	7	13	0.9	0.28	0.9
Cc1ccc(N(CC(O)CN2CCOCC2)S(=O)(=O)c2ccc3ccccc3c2)cc1 (stereo not drawn)	19	52*	0.5	-0.72	0.8
NC(=O)C1CCN(C(=O)OCc2ccccc2)CC1	38	1	1	0.07	0.6
Cc1ccc(S(=O)(=O)/N=C2/NC(=O)/C(=C\c3ccco3)S2)cc1	19	43	0.6	-0.8	0.8
CCOC(=O)CC1=CC(C)(CC(=O)OCC)C(C#N)(C#N)C(N)=C1C#N (stereo not drawn)	21	79*	0.2	0.72	0.8
O=C(CSc1nnc(-c2ccccc2)o1)NC1CCCCC1	83*	48	0.5	0	0.2
CCCCOc1ccccc1C(=O)NCCCCCC(=O)O	-13	15	0.9	-0.68	1.1
CCC1CCCCN1C(=O)c1nn2cccnc2c1Cl (stereo not drawn)	12	-11	1.1	0.02	0.9
COC(=O)COc1ccc(S(=O)(=O)Nc2ccc3c(c2)OCO3)cc1Cl	98*	70*	0.3	-0.06	0
O=C(Nc1ccc(N2CCCCC2)c(Cl)c1)c1ccc(N2CCOCC2)c([N+](=O)[O-])c1	52*	42	0.6	-0.29	0.5
CC(=O)N(Cc1ccccc1)c1ncc2c(n1)c(=O)c(C#N)c1ccccn12	-7	-27	1.3	0.24	1.1
COc1cccc(CC2CC(=O)N(CCc3ccc4c(c3)OCO4)C2=O)c1 (stereo not drawn)	96*	47	0.5	0.27	0
CC(=O)Nc1c(O)nc(SCC(=O)Nc2ccc(C(C)=O)cc2)[nH]c1=O	-14	-12	1.1	0.66	1.1
CC1(C)Cc2noc(N)c2C(C)(C)N1OC(=O)c1cccs1	98*	83*	0.2	-0.23	0
COCCCNC(=S)NNC(=S)Nc1ccc(F)cc1F	26	41	0.6	-0.56	0.7
